This passage reports z-score and composite z-score results from PubChem BioAssay.

Active and inactive are the calls of the source.

Test [1] in a line: optical density shifts of acrAB sulA E. coli – strain DRC41, OD650, 48 h, E. coli filamentation inducer project, primary screen (AID 1152).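 Note: E. coli MC1000 strain DRC41 lacking acrAB efflux pump and sulA.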 The following applies: higher = more signal, called active from +8 up or from −8 down.
A short description of test [2]: probe aLefty1 binding on compound microarray – biochemical, small-molecule microarray, 635/667 nm fluorescence, primary screen (AID 1153).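 Note: score merges spot fluorescence with signal-to-noise ratio from the scanned slide images.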 The following applies: higher = more signal.
Test [3] can be described thus: plasmodial surface anion channel blockers, osmotic lysis – cell-based, P. falciparum Indochina, OD700, 1 h, primary screen (AID 1154). The following applies: P. falciparum Indochina infected RBC osmotic lysis, higher = more signal, called active from +8 up or from −8 down.
Test [4] is described as follows: plasmodial surface anion channel blockers, osmotic lysis – cell-based, P. falciparum Indochina, OD700, 2 h, primary screen (AID 1155).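 Note: lysis reports solute entry through the parasite surface anion channel PSAC.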 The following applies: P. falciparum Indochina infected erythrocytes, higher = more signal, called active from +8 up or from −8 down.
Test [5] can be described thus: changes in parasitized red cell lysis, either direction – P. falciparum Indochina, OD700, 3 h, PSAC antagonist project, primary screen (AID 1156). The following applies: P. falciparum-infected erythrocytes, osmotic lysis, higher = more signal, called active from +8 up or from −8 down.
The nature of test [6]: plasmodial surface anion channel blockers, osmotic lysis – cell-based, P. falciparum Indochina, OD700, 18 h, primary screen (AID 1157). The following applies: P. falciparum Indochina infected erythrocytes, osmotic lysis OD700, 18 h; higher = more signal, called active from +8 up or from −8 down.
Test [7] in a line: S6 kinase pathway phospho-S6 level changes – cell-based, A549, cytoblot, luminescence, serum-stimulated, primary screen (AID 1158).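 Note: serum-stimulated A549 lung adenocarcinoma cells; signal is phosphorylated S6 detected by cytoblot immunostaining with HRP secondary.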 The following applies: 5 h, higher = more signal.
The target in test [8] is NADPH oxidase 2 (Homo sapiens) (UniProt P04839). Description: compounds shifting NOX2 Amplex Red fluorescence – cell-based, HEK293-NOX2, PMA-stimulated, NOX inhibitor project, primary screen (AID 1159). Note: test concentration not given here. The following applies: 45 min, higher = more signal, called active from +8 up or from −8 down.
In test [9] the target is NADPH oxidase 4 (Homo sapiens) (UniProt Q9NPH5). Description: compounds shifting NOX4 Amplex Red fluorescence – cell-based, HEK293-NOX4, tetracycline-induced, NOX inhibitor project, primary screen (AID 1160). The following applies: HEK293-NOX4, Amplex Red H2O2 fluorescence, 45 min; higher = more signal, called active from +8 up or from −8 down.
Test [10] has as its target NADPH oxidase 5 (Homo sapiens) (UniProt Q96PH1). Description: compounds shifting NOX5 Amplex Red fluorescence – cell-based, HEK293-NOX5, NOX inhibitor project, primary screen (AID 1161). The following applies: HEK293-NOX5, ionomycin, 45 min, higher = more signal.
Test [11] can be described thus: compound effects on lung adenocarcinoma cell viability – A549, calcein-AM fluorescence, 48 h, basal, profiling panel (AID 1162). Note: test concentration not given here. The following applies: higher = more signal.
The nature of test [12]: compound effects on differentiated 3T3-L1 adipocyte viability – cell-based, 3T3-L1 adipocytes, calcein-AM fluorescence, 48 h, basal, profiling panel (AID 1163). Note: test concentration not given here. The following applies: 3T3-L1 adipocytes viability, higher = more signal.
A short description of test [13]: compound effects on hepatocellular carcinoma cell viability – HepG2, calcein-AM fluorescence, 48 h, basal, profiling panel (AID 1164). Note: test concentration not given here. The following applies: higher = more signal.
A short description of test [14]: compound effects on multiple myeloma cell viability – MM1S, calcein-AM fluorescence, 48 h, basal, profiling panel (AID 1165).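 Note: viability of MM1S multiple myeloma cells under basal unstimulated conditions; test concentration not given here.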 The following applies: higher = more signal.
The nature of test [15]: calcein-AM signal in unstimulated myeloma cells – cell-based, calcein-AM fluorescence, 48 h, PK04 Diversity Set, profiling panel (AID 1166).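 Note: cells grown under basal conditions without added stimulus; test concentration not given here.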 The following applies: RPMI8226 myeloma viability, higher = more signal.
A short description of test [16]: JC-1 mitochondrial signal, unstimulated HepG2 cells – cell-based, JC-1 fluorescence, 24 h, 100 nL compound, profiling panel (AID 1167). Note: test concentration not given here. The following applies: HepG2 mitochondrial potential, higher = more signal.
A short description of test [17]: JC-1 mitochondrial signal, unstimulated adipocytes – cell-based, JC-1 fluorescence, 3T3-L1 adipocytes, 24 h, 100 nL compound, profiling panel (AID 1168). Note: test concentration not given here. The following applies: JC-1 mitochondrial fluorescence, higher = more signal, called active from +8 up or from −8 down.
A short description of test [18]: JC-1 mitochondrial signal, unstimulated myeloma cells – cell-based, JC-1 fluorescence, RPMI8226, 24 h, 100 nL compound, profiling panel (AID 1169). Note: test concentration not given here. The following applies: JC-1 mitochondrial potential fluorescence, higher = more signal.
Test [19] is described as follows: JC-1 mitochondrial signal, unstimulated MM1S myeloma – cell-based, JC-1 fluorescence, 24 h, 100 nL compound, profiling panel (AID 1170). Note: test concentration not given here. The following applies: MM1S mitochondrial potential, higher = more signal.
A short description of test [20]: resazurin metabolic signal in A549 cells – cell-based, resazurin fluorescence, 24 h, PK04 Diversity Set, profiling panel (AID 1171). Note: test concentration not given here. The following applies: A549 viability, higher = more signal, called active from +8 up or from −8 down. (Alamar Blue is a resazurin reagent that responds to reducing activity.)

Chain of NADPH oxidase 4 (Homo sapiens) (Q9NPH5 whole entry, looked up): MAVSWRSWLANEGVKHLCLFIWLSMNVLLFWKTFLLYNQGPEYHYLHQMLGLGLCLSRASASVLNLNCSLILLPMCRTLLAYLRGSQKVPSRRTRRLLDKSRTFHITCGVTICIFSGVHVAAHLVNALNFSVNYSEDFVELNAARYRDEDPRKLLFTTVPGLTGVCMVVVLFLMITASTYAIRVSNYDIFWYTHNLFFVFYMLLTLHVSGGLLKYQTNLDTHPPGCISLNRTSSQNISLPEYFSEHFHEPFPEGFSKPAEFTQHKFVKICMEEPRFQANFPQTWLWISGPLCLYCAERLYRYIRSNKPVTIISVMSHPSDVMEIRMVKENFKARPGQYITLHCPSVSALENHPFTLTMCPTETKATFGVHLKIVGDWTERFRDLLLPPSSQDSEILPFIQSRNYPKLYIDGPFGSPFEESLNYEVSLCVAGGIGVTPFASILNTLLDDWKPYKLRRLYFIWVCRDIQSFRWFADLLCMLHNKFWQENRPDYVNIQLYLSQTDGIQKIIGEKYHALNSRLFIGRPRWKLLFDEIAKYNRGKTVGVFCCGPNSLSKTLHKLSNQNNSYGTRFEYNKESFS
Chain of NADPH oxidase 2 (Homo sapiens) (P04839 whole entry, looked up): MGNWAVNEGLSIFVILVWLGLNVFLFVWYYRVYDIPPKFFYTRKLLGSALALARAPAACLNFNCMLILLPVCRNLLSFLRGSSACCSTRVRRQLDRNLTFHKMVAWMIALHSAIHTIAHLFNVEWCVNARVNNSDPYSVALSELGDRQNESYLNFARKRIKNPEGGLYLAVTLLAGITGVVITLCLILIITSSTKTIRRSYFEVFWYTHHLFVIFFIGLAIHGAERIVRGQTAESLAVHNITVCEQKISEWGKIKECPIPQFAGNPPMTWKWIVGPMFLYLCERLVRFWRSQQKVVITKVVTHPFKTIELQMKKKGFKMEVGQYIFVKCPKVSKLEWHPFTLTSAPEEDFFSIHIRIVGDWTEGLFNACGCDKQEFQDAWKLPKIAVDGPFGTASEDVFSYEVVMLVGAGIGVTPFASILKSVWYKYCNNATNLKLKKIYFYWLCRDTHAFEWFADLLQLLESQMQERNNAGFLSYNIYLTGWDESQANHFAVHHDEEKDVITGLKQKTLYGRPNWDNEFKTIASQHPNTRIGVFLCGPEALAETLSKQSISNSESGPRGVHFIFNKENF
Chain of NADPH oxidase 5 (Homo sapiens) (Q96PH1 whole entry, looked up): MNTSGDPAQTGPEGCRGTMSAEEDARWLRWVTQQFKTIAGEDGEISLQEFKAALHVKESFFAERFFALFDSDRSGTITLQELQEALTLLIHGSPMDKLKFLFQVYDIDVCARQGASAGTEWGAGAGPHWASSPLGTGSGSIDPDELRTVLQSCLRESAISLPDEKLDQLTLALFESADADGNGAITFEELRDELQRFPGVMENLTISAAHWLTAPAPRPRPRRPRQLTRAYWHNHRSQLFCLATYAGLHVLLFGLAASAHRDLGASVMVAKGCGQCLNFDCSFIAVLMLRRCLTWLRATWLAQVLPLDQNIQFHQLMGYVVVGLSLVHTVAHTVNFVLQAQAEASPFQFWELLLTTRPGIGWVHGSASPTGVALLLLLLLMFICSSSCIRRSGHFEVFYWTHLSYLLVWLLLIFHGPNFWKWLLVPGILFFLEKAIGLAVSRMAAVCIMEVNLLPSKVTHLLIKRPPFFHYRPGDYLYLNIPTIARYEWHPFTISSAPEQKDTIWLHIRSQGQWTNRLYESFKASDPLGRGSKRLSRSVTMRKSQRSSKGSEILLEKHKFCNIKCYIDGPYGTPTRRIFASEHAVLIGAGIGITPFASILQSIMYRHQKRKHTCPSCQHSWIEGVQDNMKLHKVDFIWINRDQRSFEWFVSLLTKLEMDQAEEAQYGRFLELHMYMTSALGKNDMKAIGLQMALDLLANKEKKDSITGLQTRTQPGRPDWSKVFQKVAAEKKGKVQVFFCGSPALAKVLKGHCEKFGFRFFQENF

Regarding `NCCCCCNC(=O)[C@@H]1C[C@@H]2C(=O)N[C@@H](CCCCN)C(=O)N2[C@@H]1c1cccc(OCCO)c1`, the z-score was 1.17 (inactive) in test [1]; 0.539 (inactive) in [3]; 0.0681 (inactive) in [4]; 1.24 (inactive) in test [5]; 0.0802 (inactive) in test [6]; -0.157 in [7]. For the same compound, the z-score in test [8] is 0.141 (inactive); in test [9] it was 0.557 (inactive); in [10], 0.582; in test [11], 0.338; in test [12], 0.337; in [13] it was 0.68. Besides, the z-score is 0.89 in [14]; 0.269 in [15]; 0.0184 in test [16]; 1.37 (inactive) in test [17]; -0.698 in test [18]; -0.362 in test [19]. Besides, the z-score in test [20] is 0.714 (inactive). In addition, the composite z-score in test [2] was -0.432.

In the case of `COCCOC(=O)N1C(=O)[C@@]2(c3cc(C#CC4(O)CCCCCC4)ccc31)[C@H](C(=O)N1CCCCCCC1)[C@H]1C(=O)O[C@H](c3ccccc3)[C@H](c3ccccc3)N1[C@@H]2c1ccc(OCCO)cc1`, the z-score in test [1] is 1.08 (inactive); in test [3] it was 5.11 (inactive); in test [4], 2.64 (inactive); in test [5], 0.539 (inactive); in test [6], 1.27 (inactive); in [7], -0.108. The z-score in test [8] was 0.738 (inactive); in test [9], 0.507 (inactive); in [10], 1.36; in test [11], 0.364; in test [12] it was 1.85; in test [13] it was 0.783. Also, the z-score in test [14] was -1.62; in test [15] it was -2.6; in test [16], -0.914; in test [17], -2.37 (inactive); in [18], -0.693; in test [19], -0.756. Moreover, in test [20], the z-score was 1.08 (inactive). Moreover, the composite z-score in test [2] amounted to 2.64.

`C=CCC(OC(C)=O)[C@@H]1[C@@H](N(Cc2ccc(-c3ccccc3)cc2)C(=O)c2cccc3ccccc23)c2cc(OCCCO)ccc2N1C(=O)Cc1ccc2ccccc2c1` (stereo not given in full): the z-score in [1] was -0.316 (inactive); in [3], 1.14 (inactive); in [4], 0.355 (inactive); in test [5], -0.498 (inactive); in [6], 0.283 (inactive); in test [7], 0.393. The z-score in [8] is 0.949 (inactive); in test [9], -0.22 (inactive); in test [10], -4.09; in test [11] it was -0.0841; in test [12] it was -0.38; in [13] it was -0.0632. For the same compound, the z-score was -0.211 in [14]; -0.183 in [15]; 1.47 in test [16]; -1.43 (inactive) in test [17]; 1.22 in [18]; 0.313 in test [19]. Further, in [20], the z-score is 0.74 (inactive). In test [2], this compound displayed a composite z-score of -0.191.

Regarding `[N-]=[N+]=Nc1ccccc1C[C@@]1(C(=O)O)N=C(c2ccc(OCCCO)cc2)O[C@@H]1c1ccccc1`, the z-score was -0.265 (inactive) in test [1]; 17.7 (active) in test [3]; 1.37 (inactive) in test [4]; -1.14 (inactive) in test [5]; 0.245 (inactive) in test [6]; -0.405 in test [7]. The z-score was -0.135 (inactive) in test [8]; 1.27 (inactive) in test [9]; 1.24 in test [10]; -0.0649 in test [11]; -0.532 in test [12]; -0.222 in test [13]. Moreover, the z-score in test [14] was -1.78; in [15], -1.26; in test [16], -1.65; in test [17] it was -0.0754 (inactive); in test [18], 0.00697; in test [19], -0.187. For the same compound, the z-score in test [20] is 0.293 (inactive). In [2], this compound gave a composite z-score of 0.273.

On to `C=C[C@@H](COC(C)=O)NS(=O)(=O)c1ccc(Br)cc1`, for which the z-score in test [1] was 0.032 (inactive); in [3], -0.0045 (inactive); in [4] it was -0.446 (inactive); in [5] it was -0.123 (inactive); in [6], 0.0804 (inactive); in test [7], -0.0771. In addition, the z-score is -0.34 (inactive) in [8]; -0.487 (inactive) in test [9]; -0.833 in test [10]; 0.0976 in test [11]; -0.342 in test [12]; 1.04 in test [13]. Further, the z-score in test [14] was -2.08; in test [15], -1.74; in [16] it was -0.742; in test [17], -0.195 (inactive); in test [18], -0.0875; in test [19], -0.259. Further, the z-score in test [20] is -1.82 (inactive). The composite z-score in test [2] was -0.0464.

Regarding `CCOC(=O)C[C@H]1[C@H](OC(=O)c2ccc(-c3ccccc3)cc2)[C@@H](NC(=O)c2ccc3ccccc3c2)c2cc(OCCCO)ccc2N1C(=O)c1ccc2ccccc2n1`, the z-score was -0.572 (inactive) in [1]; 4.55 (inactive) in test [3]; 0.568 (inactive) in test [4]; -0.559 (inactive) in [5]; 0.159 (inactive) in test [6]; 0.762 in [7]. For the same compound, the z-score in [8] is -1.35 (inactive); in test [9], 0.928 (inactive); in [10], 0.0885; in test [11], 0.245; in test [12], 0.543; in test [13], -0.573. Besides, the z-score in test [14] is 0.477; in test [15], -1.06; in [16], 1.33; in test [17], 1.26 (inactive); in [18] it was 0.729; in [19] it was 0.164. Also, in [20], the z-score is 0.094 (inactive). The composite z-score in [2] was 0.302.

Take `CC(C)OC(=O)CC(=O)CC(O)c1cccc(C#N)c1` (stereo not given): the z-score in test [1] is 1.27 (inactive); in test [3] it was 1.65 (inactive); in test [4], -0.261 (inactive); in test [5], -1.36 (inactive); in test [6], -1.2 (inactive); in [7], 1.29. Besides, the z-score in [8] is 0.247 (inactive); in [9], 0.89 (inactive); in test [10], -0.0191; in [11], 1.59; in test [12], 0.136; in test [13], 0.886. For the same compound, the z-score in [14] is 0.387; in [15], 0.518; in test [16], 0.575; in test [17], 0.837 (inactive); in test [18], 0.105; in test [19] it was -1.56. Besides, in test [20], the z-score was 0.481 (inactive). Also, the composite z-score in [2] was determined as 0.273.

For the compound `COc1ccccc1CN1C(=O)c2ccccc2[C@@H](C(=O)NC(C)C)[C@@H]1c1ccc(CO)cc1`, the z-score in [1] is 0.671 (inactive); in test [3] it was 1.18 (inactive); in test [4], 0.525 (inactive); in test [5] it was 0.797 (inactive); in test [6], 0.376 (inactive); in [7] it was 0.0984. Further, the z-score in test [8] was 0.372 (inactive); in [9] it was 1.44 (inactive); in [10], 0.976; in test [11] it was 1.66; in test [12], 0.611; in test [13] it was 1.95. For the same compound, the z-score in [14] is 0.472; in [15], 0.717; in [16], 1.63; in [17], -0.41 (inactive); in [18], 0.652; in test [19] it was -0.365. Besides, the z-score in [20] was 2.35 (inactive). In test [2], the composite z-score is 0.211.

On to `COc1cc(CO)cc(I)c1O[C@H]1C=C(C(=O)NCCO)C[C@@H](NCc2ccccc2F)[C@@H]1O`, for which the z-score in test [1] was 1.96 (inactive); in [3], 22.2 (active); in test [4], 4.37 (inactive); in test [5], 3.59 (inactive); in test [6] it was 1.09 (inactive); in test [7], 0.51. Moreover, the z-score in [8] is 0.0575 (inactive); in test [9] it was -0.344 (inactive); in test [10], -1.69; in [11], 0.687; in test [12], -0.512; in [13], 0.496. Besides, the z-score in [14] was 0.0067; in [15], 0.12; in [16], -0.0312; in [17], -0.561 (inactive); in test [18] it was 0.231; in [19] it was -1.59. In test [20], the z-score is 0.106 (inactive). In test [2], this compound gave a composite z-score of -0.117.
